# Laboratory results as given in PubChem BioAssay (NCI).
# This is part of a sample that, as a whole, favours compounds with a hit. Of some 83,000 tested, about 20% had one in any assay.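 Growth was measured after 48 h exposure to one concentration of compound in 96-well plates. Values under 10 count as active.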 Unmarked numbers belong to inactive results. Active and inactive are the calls of the source.
# What was measured:
# Assay in all cases: NCI-60 one-dose screen, 48 h (100 = growth as untreated, 0 = no growth, -100 = all killed)
# NCI-H522 lung = conditions: 10 µM unless noted
# A549/ATCC NSCLC = conditions: 10 µM unless noted
# COLO 205 colon = conditions: 10 µM
# SNB-19 CNS = conditions: 10 µM unless noted
# EKVX NSCLC = conditions: 10 µM unless noted
# UO-31 renal = conditions: 10 µM unless noted
# TK-10 renal = conditions: 10 µM unless noted
# ACHN renal = conditions: 10 µM unless noted
# CAKI-1 renal = conditions: 10 µM unless noted
# MOLT-4 leukemia = conditions: 10 µM
# RPMI-8226 leukemia = conditions: 10 µM unless noted
# OVCAR-5 ovarian = conditions: 10 µM unless noted
# SK-OV-3 ovarian = conditions: 10 µM unless noted
# T-47D breast = conditions: 10 µM unless noted
# MDA-MB-435 melanoma = conditions: 10 µM unless noted
# HT29 colon = conditions: 10 µM unless noted
# SNB-75 CNS = conditions: 10 µM unless noted
# OVCAR-8 ovarian = conditions: 10 µM unless noted
# HOP-92 NSCLC = conditions: 10 µM unless noted
SMILES,growth (NCI-H522 lung),growth (A549/ATCC NSCLC) [%],growth (COLO 205 colon),growth (SNB-19 CNS),growth (EKVX NSCLC),growth (UO-31 renal),growth (TK-10 renal),growth (ACHN renal),growth (CAKI-1 renal),growth (MOLT-4 leukemia),growth (RPMI-8226 leukemia),growth (OVCAR-5 ovarian),growth (SK-OV-3 ovarian),growth (T-47D breast) [%],growth (MDA-MB-435 melanoma),growth (HT29 colon),growth (SNB-75 CNS) [%],growth (OVCAR-8 ovarian),growth (HOP-92 NSCLC)
CO[C@@H]1[C@H](OC(=O)NC(=O)CCl)CC[C@]2(CO2)[C@H]1[C@@]1(C)O[C@@H]1CC=C(C)C,10.3%,59.1,57.4%,48.6%,91.7%,52.6%,92.6%,60.7%,67.2%,63%,45.4%,72.3%,93.7%,64.6,62.6%,,,,
Cc1cc(C)nc(C)c1.[Cl][Hg][Cl],3.42% (active),97.2,123%,,,95.5%,,101%,96.4%,92%,98.9%,,110%,81.8,83.9%,95.7%,96,100%,
CCOC(=O)c1cnc(SCc2ccc(Cl)c(Cl)c2)nc1N1CC1,36.7%,50,67.8%,62.9%,69.7%,34.7%,71.9%,44.1%,31.1%,24.5%,59.7%,82.9%,74.6%,,10.5%,31.2%,43.1,51.6%,
Cc1ccccc1O,99%,100,105%,107%,111%,82.6%,115%,103%,96.2%,107%,108%,121%,,94.9,117%,110%,,,
S=P(N1CCCCCC1)(N1CC1)N1CC1,102%,104,93.9%,101%,119%,104%,98.5%,104%,96.3%,33.4%,,107%,93.9%,94.5,109%,101%,98.7,100%,
O=C(/C=C/c1ccccc1)N[C@@H](CO)Cc1cnc[nH]1,,,104%,103%,,98.2%,93.5%,96.4%,100%,93.8%,98%,98.3%,113%,104,113%,105%,94.3,99.8%,100%
CCOCC1(CCc2ccccc2)C(=O)NC(=S)NC1=O,,97.8,,105%,116%,84%,115%,108%,99.9%,91.8%,104%,107%,112%,99.3,108%,108%,100,107%,101%
N#C[Se]CCCNS(=O)(=O)C1CC2C=CC1C2 (configuration not stated),,,-39% (active),-42.3% (active),-96% (active),-98.7% (active),-66.4% (active),-67% (active),-99.1% (active),,-29.5% (active),4.98% (active),-36.4% (active),30.6,-41.2% (active),1.16% (active),,-27.1% (active),-73.1% (active)
CCC(C)/C=C(C)/C=C/C(=O)c1c(O)c(-c2ccc(O)cc2)c[nH]c1=O (configuration not stated),34.1%,63.1,105%,59%,58%,35%,27.3%,50.5%,-16.5% (active),,41.6%,,74.3%,48.6,24.2%,14.3%,51.5,51.2%,
CC1(C)N=C(N)N=C(N)N1c1ccc(CCC(=O)Nc2cccc(S(=O)(=O)F)c2)cc1,91.1%,44.6,93.4%,51.9%,56.8%,85.2%,98.9%,99.3%,,82.7%,,91.2%,101%,98.4,35.3%,66.2%,59.5,85.8%,
ClCCN(CCCl)c1nc(Cl)c(C2CC(c3ccccc3)=NN2c2ccccc2)s1 (configuration not stated),75.1%,88.9,95.3%,79.9%,89.5%,72.4%,108%,89.6%,81.4%,75.4%,,99.5%,82.9%,66.3,103%,82.5%,78.9,90.3%,
O=c1cc[nH]c(=O)o1,,,104%,108%,,93.6%,84.1%,115%,102%,97.4%,93.1%,109%,,96.3,111%,,84.7,96.6%,118%
CO[C@@H](c1ccccc1Cl)[C@H](C)OC(N)=O,94.2%,98.4,101%,96.7%,100%,85.7%,97.6%,99.6%,92.1%,107%,110%,,102%,,97.8%,106%,,103%,
C[C@]12CC[C@H]3[C@@H](C[C@@H]4N=C(c5ccc(O)cc5)S[C@@]45C[C@H](O)CC[C@]35C)[C@@H]1CC[C@@H]2O,41.2%,52.1,77.7%,71%,63.6%,9.33% (active),,46%,61.3%,-23.2% (active),-36.9% (active),106%,,,92%,19.9%,26.4,74.2%,
O=C(CI)Nc1ccc(Br)cc1,-85% (active),90.9,-78.2% (active),92.1%,102%,,-81.4% (active),-79.8% (active),-67.5% (active),-28.4% (active),36.6%,,101%,26.7,,-87.4% (active),96.7,11.9%,
O=CN1N=C(c2ccc3c(c2)OCO3)CC1c1sc(N(CCCl)CCCl)nc1Cl (configuration not stated),74.7%,83.9,104%,91%,97.9%,74.5%,95.3%,93.4%,,79.3%,,,90%,84.1,97.6%,97.9%,90.8,92.9%,
ClCCN(CCCl)c1ccc(C=NCCc2c[nH]c3ccccc23)cc1,92.4%,88.6,106%,,106%,60.6%,88%,44.5%,23.5%,63.1%,85.6%,94.5%,81%,80.6,110%,85.1%,82.5,74.8%,
CNC(=O)Oc1cccc(N(C)C)c1,89.1%,93,108%,102%,,86.6%,108%,104%,91.6%,107%,101%,102%,,104,,106%,97.5,,
COc1ccc(C2=NN(c3ccccc3)C(c3sc(N(CCCl)CCCl)nc3Cl)C2)cc1 (configuration not stated),71%,85.6,92.1%,93.5%,86%,78.6%,117%,82.6%,69.4%,,,90.1%,,,,72.6%,74.2,,
C1CNC2CCCC2C1 (configuration not stated),91.7%,110,102%,111%,,82.5%,103%,103%,,116%,101%,103%,108%,108,105%,102%,,106%,
